# Screening results: PubChem BioAssay, several laboratories
# Rows were chosen to be rich in hits. Some 2.7% of all compounds tested hit in one or more screens of this group.
# CF NFkB inh: inhibitors of PAF-induced NF-kB signaling, primary screen, cell-based, GFP fluorescence, uHTS; KKLEB NF-kB-GFP reporter, GFP fluorescence overnight; inhibition, % at 5 µM; actives 0.86% (n = 360,000); AID 588850, 2011;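 active means at least 50% inhibition at 5 µM, scaled per plate between neutral and stimulator controls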;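 further: PAF is a Pseudomonas aeruginosa culture filtrate used as stimulus; plate controls were PAF-stimulated DMSO wells for no effect and unstimulated DMSO wells for full effect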
# Peg3 prom inh: Peg3 promoter-driven luciferase inhibitors, primary screen, cell-based, HeLa, luciferase luminescence. HeLa PEG-Prom luciferase reporter, overnight. inhibition, % at 20 µM. actives 1.7% (n = 360,000). AID 588405, 2011;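 active means inhibition of at least 50% at 20 µM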
# HIF-2a block: HIF-2a reporter inhibitors, primary screen, luminescence, 786-0 RCC cells; 786-0 RCC cells HIF-2a reporter, luciferase luminescence, overnight; inhibition, % at 18.8 µM; actives 0.72% (n = 360,000); AID 624352, 2012;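 active means inhibition of the luminescence signal of 40% or more relative to plate controls, in a single-dose primary screen at 18.75 µM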
# KKLEB tox: cytotoxicity in KKLEB CF airway cells, primary screen, cytotoxicity control for CF NF-kB inhibitor project, cell-based, uHTS, fluorescence assay plates; KKLEB CF airway cells viability, ATPlite luminescence, overnight; hits give low values; cells stimulated with P. aeruginosa culture filtrate; activity change (cytotoxicity), % at 5 µM; actives 0.36% (n = 360,000); AID 602141, 2011;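 active means corrected activity change at or below -50% at 5 µM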
# TRPM1 prom inh: inhibitors of MITF-dependent TRPM1 promoter reporter, primary screen, cell-based, SK-MEL-5, single point, luciferase. SK-MEL-5 TRPM1 promoter luciferase, 24 h. inhibition, % at 12.5 µM. actives 0.83% (n = 330,000);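 active means mean inhibition across replicates of 60% or more, whatever share of single replicates reaches that level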
# Shn3 inh set2: reduction of Shn3 3'UTR firefly luciferase signal, primary screen, Schnurri-3 inhibitor project, cell-based, Clone20 osteoblasts, set 2 | actives 0.52% (n = 360,000) | inhibition, % at 12.5 µM | AID 588674, 2011 | Clone20 osteoblast Shn3 3'UTR firefly luciferase, 24 h;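 active means mean inhibition of at least 75% with every replicate also reaching 75%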;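 further: 0% = median of neutral control wells and 100% = pilot-screen positive control compound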
# An asterisk follows results filed as active; ? = inconclusive; . = no result given.
SMILES,CF NFkB inh,Peg3 prom inh,HIF-2a block,KKLEB tox,TRPM1 prom inh,Shn3 inh set2
Nc1ccn(C2OC(CO)C(O)C2O)c(=O)n1 (stereo unspecified),-38.8,39.8,9.1,11.2,.,67.5
COc1ccc(-c2nn(-c3ccccc3)cc2/C=N/Nc2ccc(S(N)(=O)=O)cc2[N+](=O)[O-])cc1OC,58.2*,27.1,9.8,-66.2*,17.9,11.8
COc1ccc(CN2C(=O)C(CC(=O)NC3CC3)CC(C(=O)N(C)C)=C2C)cc1 (stereo unspecified),-1.1,-10.8,-3.4,-0.5,.,-16.9
COCCN=C1N[C@@H](c2ccccc2)C(C(=O)OC)=C(C)N1Cc1ccccc1,-2.1,-12.8,8.2,13.7,-6.8,-2.5
CC(=O)NC(c1ccc(C)cc1)c1cc([N+](=O)[O-])c2cccnc2c1O (stereo unspecified),11.4,53.5*,23.8,7.1,-5.8,44.9
O=C(Nc1ccc(Cl)cn1)C1CCCN(c2ncnc3c2nc2n3CCCCC2)C1 (stereo unspecified),-8.2,55.8*,11.7,8.7,2.0,38.8
CCCCNc1c(-c2ccc(SC(C)CC)c(OC)c2)nc2ccc(Cl)cn12 (stereo unspecified),25.7,-61.4,-151.6,-6.4,-24.8,12.2
CCC(=O)NC(c1ccc(C)cc1)c1cc([N+](=O)[O-])c2cccnc2c1O (stereo unspecified),2.3,52.6*,-1.2,-3.7,6.4,7.9
Cc1cc(C(=O)COc2cccnc2[N+](=O)[O-])c(C)n1-c1ccccc1,8.7,72.5*,74.3*,0.4,68.3*,90.3*
O=C1c2ccccc2C(=O)c2c1ccc(O)c2O,-8.1,-23.1,-15.2,-19.5,-1.2,-1.3
Cc1c(N/N=C(\C#N)C(=O)c2ccc(Cl)cc2)c(=O)n(-c2ccccc2)n1C,12.1,42.6,26.2,7.2,51.3,89.8*
Cc1[nH]c2c(ccc3ccccc32)c1C1C(CCN)C1(C)C (stereo unspecified),4.6,100.1*,1.5,-25.0,71.1*,13.4
Cc1cc(C)cc(NC(=O)c2ccc([N+](=O)[O-])o2)c1,84.8*,75.1*,19.1,-67.6*,65.2*,35.3
O=C1c2cccc(OCC(=O)N3CCCc4ccccc43)c2CCN1Cc1ccc(Br)cc1,4.8,58.2*,-15.0,-14.2,3.0,51.0
Cc1cc2c(cc1C)-n1nnnc1C(N1CCN(C(=O)OCc3ccccc3)CC1)C(=O)N2 (stereo unspecified),.,.,0.1,.,.,.
CCOC(=O)N1CCN(S(=O)(=O)c2ccc(C(=O)Nc3nc4ccccc4s3)cc2)CC1,-10.5,3.4,-0.7,11.8,-4.9,26.8
C#CCOCCOCCOCCNc1nc(N2CCN(C(=O)CCCCCCCCCCNC(=O)[C@@H](CCSC)n3cc(CCO)nn3)CC2)nc(N2CCN(C(=O)CCCCCCCCCCNC(=O)[C@@H]([C@H](C)O)n3cc(C)nn3)CC2)n1,-4.1,-41.9,-2.5,15.8,26.7,16.3
Cc1ccc(-c2cn3cccnc3n2)cc1NC(=O)c1c(-c2ccccc2Cl)noc1C,8.1,28.2,6.6,-6.1,12.5,0.4
CC12CCC(=O)C=C1CCC1C2C(O)CC2(C)C(c3csc(N)n3)CCC12 (stereo unspecified),7.3,2.9,1.6,-8.3,8.4,85.6*
O=C(/C=C/Nc1ccc(Br)cc1F)c1ccco1,-3.6,23.9,9.6,-65.2*,28.6,17.8
CCN(CC)CCNC(=O)c1ccc(NC(=O)c2ccc(S(=O)(=O)N3CCCCCC3)cc2)cc1,20.3,20.4,21.0,-4.1,-6.3,-10.8
CC1CCN(Cc2c(C(=O)N/N=C/c3ccc(C(C)C)cc3)nnn2-c2nonc2N)CC1,-8.3,65.0*,-4.9,0.0,-12.2,14.5
CCC(=O)N1CCCC1(C)C(=O)NCc1ccc(SC)cc1 (stereo unspecified),9.1,0.3,8.3,-2.5,.,-5.1
CCOc1ccc2nc(N(CCCN(C)C)C(=O)c3ccc(S(=O)(=O)N4CCc5ccccc5C4)cc3)sc2c1,-6.9,27.8,12.1,-27.7,73.5*,25.7
COc1ccc(NC(=O)c2cc(-c3cc(C)cc(C)c3O)n[nH]2)cc1Cl,33.0,61.0*,-12.2,-4.3,1.6,11.5
SMILES,CF NFkB inh,Peg3 prom inh,HIF-2a block,KKLEB tox,TRPM1 prom inh,Shn3 inh set2
COC(=O)N1C(=O)[C@](c2ccc(Cl)cc2)(C(C)C)N1C(=O)OC,66.2*,30.7,23.4,-14.1,19.0,50.4
C(=NN=C(NN=Cc1cccs1)NN=Cc1cccs1)c1cccs1,-20.6,77.7*,-123.3,1.4,-7.4,-8.5
O=C1NC(=S)S/C1=C\c1cc2ccccc2nc1N1CCCCC1,54.9*,38.3,-52.6,-37.6,12.0,.
CN(C)C(CNC(=O)C1CCN(S(=O)(=O)c2cccc(C(F)(F)F)c2)CC1)c1ccccc1 (stereo unspecified),-6.9,0.7,-3.2,-1.1,-7.2,9.2
O=C(/C=C/Nc1ccccc1O)c1ccco1,-16.5,-266.8,-209.4,21.5,-40.3,-64.1
CN(Cc1ccccc1)C(=O)C(=O)c1ccccc1,.,.,-49.2,.,.,.
COC(=O)[C@@H]1C[C@]2(OC(=O)c3ccccc3)C=CC(=O)C[C@@H]2N1C(=O)OCc1ccccc1,50.1*,72.2*,90.7*,-23.3,?,-16.3
CNC(=O)C[C@H]1C(=O)N(C2CCCCC2)C[C@@H]1c1ccc(Br)cc1,17.4,12.2,-13.2,-8.2,.,-31.5
O=C(/C=C\c1ccc(-c2ccccc2)o1)c1ccccc1,6.2,80.4*,-166.3,-10.5,-32.7,59.7
CCCNC1=C(N(C(C)=O)c2cccc(F)c2)C(=O)c2ccccc2C1=O,81.3*,84.7*,73.1*,-55.6*,98.4*,-37.6
COc1ccc(C2NC(=S)N(c3ccccc3)C(C)=C2C(=O)Nc2ccccc2)cc1 (stereo unspecified),-0.8,-0.6,-27.1,-1.0,-3.3,-11.3
CCCCCCN1C[C@@H](n2cc(COC(=O)c3ccccc3)nn2)[C@H](O)C[C@@H]1c1ccccc1,19.9,65.0*,-4.1,3.3,.,-4.1
CC(C)N1CCC1(C)C(=O)Nc1nccc2cccnc12 (stereo unspecified),29.7,5.4,2.7,-24.5,.,31.1
CCOC(=O)c1c(C)n(-c2ccc(C)cc2)c2ccc(OCC(O)CNCCCO)cc12 (stereo unspecified),11.7,105.2*,17.3,-14.8,70.1*,-1.2
CC(C)CNc1ncnc2c1ncn2[C@H]1CN(Cc2ccc3c(c2)OCO3)C[C@@H](CO)O1,1.1,-2.0,14.1,6.5,.,4.0
CCOc1ccc(N2C(=O)CC(Sc3nnnn3-c3ccccc3)C2=O)cc1 (stereo unspecified),49.1,95.9*,-1.0,0.8,7.9,92.4*
CCOc1ccc(NCc2cccn2-c2nnc(N3CCC(C(=O)NCCCN4CC(C)CC(C)C4)CC3)s2)cc1 (stereo unspecified),7.4,42.7,5.3,-11.8,90.3*,-10.9
